Test results as given in PubChem BioAssay.
Calls of active or inactive are those of the source.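 How the source made its calls, unless noted: active means visual image review flags a hit and inhibition of aggregation exceeds 20%; inconclusive means visual hit but inhibition at or below 20%; inactive means no hit on visual image review.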

Assay: inhibitors of mutant huntingtin aggregation, primary screen, imaging, exon1htt(103Q)mCFP cells, high-content imaging (AID 483);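 further: compound exposure lasted 3 days before fixation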;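 on nuclei count: percent of the per-plate median nuclei count of sample wells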
Conditions: exon1htt(103Q)mCFP cell line, aggregate imaging, at 2 µM; inhibition of aggregation: stronger effect = higher value; nuclei count: measured here: cell count, toxicity

Row | Structure (SMILES) | nuclei count [%] | inhibition of aggregation
1 | Cc1ccc(-c2nnn(CC(=O)NC3CC4CCC3C4)n2)cc1 (stereo not given) | 77.6 | 15.8% (inactive)
2 | CCOc1cc2[nH]c(=O)n(CCCCC(=O)N3CCCCCC3)c(=O)c2cc1OCC | 86.8 | 4.8% (inactive)
3 | Cc1ccc(C(C)C)c(OCc2nnc(SCC(=O)Nc3ncc(C)s3)n2C)c1 | 108 | -35.5% (inactive)
4 | COc1cccc(-n2c(SCC(=O)OC(C)C)nnc2-c2cccnc2)c1 | 96.8 | -5.3% (inactive)
5 | COCCn1c(SCC(=O)Nc2nnc(C)s2)nnc1-c1c[nH]c2ccccc12 | 114 | -15.6% (inactive)
6 | CCOC(=O)c1[nH]cc(-c2ccccc2)c1N1CCOCC1 | 110 | 0.7% (inactive)
7 | CC(C)OP(=O)(c1ccc(N(C)C)cc1)C(O)c1ccccc1F (stereo not given) | 117 | 12.5% (inactive)
8 | O=C(CSc1nnc(Cn2cnc3ccccc32)o1)c1ccccc1 | 92.9 | -1.5% (inactive)
9 | N#Cc1c(NC(=O)COC(=O)C2CC3C=CC2C3)oc(-c2ccccc2)c1-c1ccccc1 (stereo not given) | 95.7 | -7.7% (inactive)
10 | O=C(NCc1ccccc1)N1CCn2c(nc3ccccc32)C1 | 99.6 | 8.2% (inactive)
11 | CCCCn1c(SCc2cccnc2)nc2c1c(=O)n(C)c(=O)n2C | 90.8 | 27.2% (inactive)
12 | CCOC(=O)c1[nH]c2ccccc2c1NC(=O)c1ccco1 | 87.8 | 4.2% (inactive)
13 | CC(C(=O)NCCCN1CCOCC1)n1cccc1C(=O)c1ccccc1 (stereo not given) | 104 | -8.2% (inactive)
14 | COc1ccccc1NS(=O)(=O)c1ccc(NC(=O)c2nc3ncccn3n2)cc1 | 86.7 | 8.5% (inactive)
15 | CCCCCCC(=O)c1c(C)[nH]c(C(=O)OCC)c1C | 59.6 | 14.4% (inactive)
16 | O=C1CS/C(=N\C(=O)N2c3ccccc3Sc3ccccc32)N1 | 87.6 | 28.4% (inactive)
17 | COc1ccc2c(c1)CCc1c(C(=O)N3CCCc4ccccc43)noc1-2 | 69.7 | 17.4% (inactive)
18 | O=C(c1ccc(Cl)cc1)N(Cc1cccs1)C1CCS(=O)(=O)C1 (stereo not given) | 110 | -20.1% (inactive)
19 | c1nnc(NC2=NCCCCC2)s1 | 105 | 0.1% (inactive)
20 | Cc1cncn1CCc1nc2c3ccccc3nc(=S)n2[nH]1 | 67.3 | 4.4% (inactive)

Row | Structure (SMILES) | nuclei count [%] | inhibition of aggregation
21 | Cc1ccc(S(=O)(=O)Cc2ccc(C(=O)NCc3ccc4c(c3)OCO4)o2)cc1 | 86.7 | -21.6% (inactive)
22 | Cn1cnnc1SCC(=O)Nc1sc2c(c1C#N)CCCCC2 | 80.6 | 2.6% (inactive)
23 | O=C(O)c1[nH]nc2c1COc1ccccc1-2 | 97 | -9.9% (inactive)
24 | CC1(C)CC(=O)c2cc(OCC(=O)NCCCN3CCN(c4ccccc4F)CC3)ccc2O1 | 91.6 | -2% (inactive)
25 | COCCn1c(=O)[nH]c2cc(C(=O)NCCCN3CCN(c4ccc(F)cc4)CC3)ccc2c1=O | 107 | -5.1% (inactive)
26 | O=C(COC(=O)C1(c2ccccc2F)CCCC1)NC1CCS(=O)(=O)C1 (stereo not given) | 124 | -2.4% (inactive)
27 | COc1cc(OC)c(C(=O)Nc2ccc(N(C)C)cc2)cc1OC | 94 | 7.1% (inactive)
28 | CCOC(=O)Nc1cc(OCC)c(NC(=O)C2CC2)cc1OCC | 117 | -15% (inactive)
29 | CCOC(=O)c1sc(N2C(=O)C(O)=C(C(=O)c3ccco3)C2c2ccccc2)nc1C (stereo not given) | 102 | 9.3% (inactive)
30 | O=c1oc(-c2ccco2)nc2ccccc12 | 92.5 | 2.1% (inactive)
31 | COc1cccc(OC)c1C(=O)Nc1ccccc1N1CCCC1 | 92.9 | 3.7% (inactive)
32 | Cc1ccccc1Cn1nc(C)c(NC(=O)c2noc3c2CCCC3)c1C | 101 | 7.3% (inactive)
33 | Cc1ccc(C(=O)C2COC(=O)C2)cc1 (stereo not given) | 116 | -2.7% (inactive)
34 | COc1ccc(S(=O)(=O)n2ccnc2)c2cccnc12 | 82 | 1% (inactive)
35 | CCOC(=O)c1ccc(-c2c(C(=O)OCC)oc3cc(O)c(CC)cc3c2=O)o1 | 104 | 10.3% (inactive)
36 | COc1cc(NC(=O)c2cc(OC)c(OC)c(OC)c2)c(OC)cc1NC(=O)CN1CCCCC1 | 115 | 12.2% (inactive)
37 | CCCCC(CC)C(=O)Nc1ccc(Cl)cn1 (stereo not given) | 102 | 4.5% (inactive)
38 | O=C(/C=N/O)Nc1cccnc1 | 86 | 17.5% (inactive)
39 | c1ccc2c(c1)Cn1c-2nc2ccccc21 | 80.7 | 5.7% (inactive)
40 | O=c1cc(COn2nnc3ccc(C(F)(F)F)cc32)nc2sccn12 | 109 | -2.2% (inactive)

Assay: inhibitors of E-selectin induction by TNFa, primary screen, imaging, HUVEC, immunofluorescence, MLSMR starter and 10KST1 sets (AID 487;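 active means visually confirmed hit in the image check and inhibition above 20%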;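 on inhibition: signal is fraction of cell area covered by stained E-selectin grains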;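 on nuclei count: 100% = median nuclei count of all wells on the same plate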)
Conditions: HUVEC TNFalpha-induced E-selectin immunofluorescence imaging, at 2 µM; inhibition: stronger effect = higher value; nuclei count: measured here: cell number, toxicity

Row | Structure (SMILES) | nuclei count [%] | inhibition
41 | Cc1ccc(-c2nnn(CC(=O)NC3CC4CCC3C4)n2)cc1 (stereo not given) | 102 | 3.6% (inactive)
42 | CCOc1cc2[nH]c(=O)n(CCCCC(=O)N3CCCCCC3)c(=O)c2cc1OCC | 89.8 | 14.4% (inactive)
43 | Cc1ccc(C(C)C)c(OCc2nnc(SCC(=O)Nc3ncc(C)s3)n2C)c1 | 108 | -36.3% (inactive)
44 | COc1cccc(-n2c(SCC(=O)OC(C)C)nnc2-c2cccnc2)c1 | 113 | -29.7% (inactive)
45 | COCCn1c(SCC(=O)Nc2nnc(C)s2)nnc1-c1c[nH]c2ccccc12 | 113 | -37.4% (inactive)
46 | CCOC(=O)c1[nH]cc(-c2ccccc2)c1N1CCOCC1 | 100 | -131% (inactive)
47 | CC(C)OP(=O)(c1ccc(N(C)C)cc1)C(O)c1ccccc1F (stereo not given) | 117 | -14.7% (inactive)
48 | O=C(CSc1nnc(Cn2cnc3ccccc32)o1)c1ccccc1 | 52 | 82.5% (inactive)
49 | N#Cc1c(NC(=O)COC(=O)C2CC3C=CC2C3)oc(-c2ccccc2)c1-c1ccccc1 (stereo not given) | 94.6 | -44.1% (inactive)
50 | O=C(NCc1ccccc1)N1CCn2c(nc3ccccc32)C1 | 111 | -13.3% (inactive)
51 | CCCCn1c(SCc2cccnc2)nc2c1c(=O)n(C)c(=O)n2C | 198 | -15.9% (inactive)
52 | CCOC(=O)c1[nH]c2ccccc2c1NC(=O)c1ccco1 | 102 | 52.3% (inactive)
53 | CC(C(=O)NCCCN1CCOCC1)n1cccc1C(=O)c1ccccc1 (stereo not given) | 94.2 | -1.5% (inactive)
54 | COc1ccccc1NS(=O)(=O)c1ccc(NC(=O)c2nc3ncccn3n2)cc1 | 93 | -14% (inactive)
55 | CCCCCCC(=O)c1c(C)[nH]c(C(=O)OCC)c1C | 102 | -54.5% (inactive)
56 | O=C1CS/C(=N\C(=O)N2c3ccccc3Sc3ccccc32)N1 | 128 | -22.3% (inactive)
57 | COc1ccc2c(c1)CCc1c(C(=O)N3CCCc4ccccc43)noc1-2 | 108 | -32.7% (inactive)
58 | O=C(c1ccc(Cl)cc1)N(Cc1cccs1)C1CCS(=O)(=O)C1 (stereo not given) | 112 | -33.8% (inactive)
59 | c1nnc(NC2=NCCCCC2)s1 | 124 | 33.9% (inactive)
60 | Cc1cncn1CCc1nc2c3ccccc3nc(=S)n2[nH]1 | 110 | -141% (inactive)

Row | Structure (SMILES) | nuclei count [%] | inhibition
61 | Cc1ccc(S(=O)(=O)Cc2ccc(C(=O)NCc3ccc4c(c3)OCO4)o2)cc1 | 106 | -16.5% (inactive)
62 | Cn1cnnc1SCC(=O)Nc1sc2c(c1C#N)CCCCC2 | 108 | -29.2% (inactive)
63 | O=C(O)c1[nH]nc2c1COc1ccccc1-2 | 102 | 14.8% (inactive)
64 | CC1(C)CC(=O)c2cc(OCC(=O)NCCCN3CCN(c4ccccc4F)CC3)ccc2O1 | 103 | -156% (inactive)
65 | COCCn1c(=O)[nH]c2cc(C(=O)NCCCN3CCN(c4ccc(F)cc4)CC3)ccc2c1=O | 111 | -22.8% (inactive)
66 | O=C(COC(=O)C1(c2ccccc2F)CCCC1)NC1CCS(=O)(=O)C1 (stereo not given) | 106 | -14.4% (inactive)
67 | COc1cc(OC)c(C(=O)Nc2ccc(N(C)C)cc2)cc1OC | 116 | -85.5% (inactive)
68 | CCOC(=O)Nc1cc(OCC)c(NC(=O)C2CC2)cc1OCC | 119 | -52.7% (inactive)
69 | CCOC(=O)c1sc(N2C(=O)C(O)=C(C(=O)c3ccco3)C2c2ccccc2)nc1C (stereo not given) | 97.4 | -43.5% (inactive)
70 | O=c1oc(-c2ccco2)nc2ccccc12 | 132 | -332% (inactive)
71 | COc1cccc(OC)c1C(=O)Nc1ccccc1N1CCCC1 | 118 | 4.8% (inactive)
72 | Cc1ccccc1Cn1nc(C)c(NC(=O)c2noc3c2CCCC3)c1C | 120 | -13.5% (inactive)
73 | Cc1ccc(C(=O)C2COC(=O)C2)cc1 (stereo not given) | 103 | -31.2% (inactive)
74 | COc1ccc(S(=O)(=O)n2ccnc2)c2cccnc12 | 85.1 | 20.6% (inactive)
75 | CCOC(=O)c1ccc(-c2c(C(=O)OCC)oc3cc(O)c(CC)cc3c2=O)o1 | 100 | -22.1% (inactive)
76 | COc1cc(NC(=O)c2cc(OC)c(OC)c(OC)c2)c(OC)cc1NC(=O)CN1CCCCC1 | 115 | -14.6% (inactive)
77 | CCCCC(CC)C(=O)Nc1ccc(Cl)cn1 (stereo not given) | 117 | -29.4% (inactive)
78 | O=C(/C=N/O)Nc1cccnc1 | 98.5 | 57.2% (inactive)
79 | c1ccc2c(c1)Cn1c-2nc2ccccc21 | 114 | -26.5% (inactive)
80 | O=c1cc(COn2nnc3ccc(C(F)(F)F)cc32)nc2sccn12 | 141 | -51.6% (inactive)
